Results from the supplement of paper PMC13380429.

Experiments:
[1] = tested on: Vero E6 infected with SARS-CoV-2; assay: morphology score (similarity to uninfected cells); higher = more like uninfected cells; details: 24 h
[2] = tested on: Vero E6 infected with SARS-CoV-2; assay: SARS-CoV-2 infection rate relative to infected DMSO; higher = more infection, active = 60 or less; details: 24 h

Row | Compound | morphology score [1] | SARS-CoV-2 infection rate [2]
1 | CC1(C)CN(C(=O)c2ccc(-c3cccc4nc(NC(=O)C5CC5)nn34)cc2)C1 [solcitinib] (10 µM) | 0.0939 | 110% (inactive)
2 | O=C(O)c1ccc2c(c1)C(=O)N(c1cccc(Oc3ccc([N+](=O)[O-])cc3)c1)C2=O (10 µM) | 0.173 | 99.5% (inactive)
3 | Cc1ccc(S(=O)(=O)c2ccc([N+](=O)[O-])o2)cc1 (0.833333 µM) | 0.215 | 68% (inactive)
4 | O=C1NC(=O)c2c1c1c3ccccc3n3c1c1c2c2ccccc2n1C1CCC3O1 (10 µM) | -0.0614 | 108% (inactive)
5 | N[C@@H]1CCCCN(c2c(F)cc3c(=O)c(C(=O)O)cn(C4CC4)c3c2Cl)C1 [besifloxacin] (10 µM) | 0.165 | 110% (inactive)
6 | O=C(NC[C@H](O)CO)c1ccncc1Nc1ccc(I)cc1F (0.833333 µM) | -0.139 | 114% (inactive)
7 | O=C(O)c1cc(=O)c2ccccc2o1 [chromocarb] (10 µM) | -0.133 | 106% (inactive)
8 | CC(O)COC[C@H]1O[C@@H]2O[C@H]3[C@H](O)[C@@H](O)[C@@H](O[C@H]4[C@H](O)[C@@H](O)[C@@H](O[C@H]5[C@H](O)[C@@H](O)[C@@H](O[C@H]6[C@H](O)[C@@H](O)[C@@H](O[C@H]7[C@H](O)[C@@H](O)[C@@H](O[C@H]8[C@H](O)[C@@H](O)[C@@H](O[C@H]1[C@H](O)[C@H]2O)O[C@@H]8COCC(C)O)O[C@@H]7COCC(C)O)O[C@@H]6COCC(C)O)O[C@@H]5COCC(C)O)O[C@@H]4COCC(C)O)O[C@@H]3COCC(C)O (stereo partly drawn) [hydroxypropyl-beta-cyclodextrin] (10 µM) | 0.254 | 99% (inactive)
9 | Cc1cc([C@@H](C)Nc2ccccc2C(=O)O)c2nc(N3CCOCC3)cc(=O)n2c1 (10 µM) | -0.0702 | 105% (inactive)
10 | N#C/C(=C1/SC[C@@H](c2ccc(Cl)cc2Cl)S1)n1ccnc1 [luliconazole] (10 µM) | 0.0257 | 104% (inactive)
11 | CNC(=O)c1ccc(C)c(-n2c(C)cc(OCc3ccc(F)cc3F)c(Br)c2=O)c1 (0.833333 µM) | -0.158 | 116% (inactive)
12 | CC(C)(C)NCC(O)c1ccccc1Cl (stereo not given) [tulobuterol] (10 µM) | -0.0152 | 115% (inactive)
13 | Cc1ccccc1/N=N/c1ccc(NC(=O)c2ccnn2C)c(C)c1 (10 µM) | -0.087 | 109% (inactive)
14 | CN1CCC(=C2c3ccccc3CC(=O)c3sccc32)CC1 [ketotifen] (10 µM) | 0.144 | 101% (inactive)
15 | CCN(Cc1ccncc1)C(=O)C(CO)c1ccccc1 (stereo not given) [tropicamide] (10 µM) | -0.0682 | 104% (inactive)
16 | CC(=O)OCC(=O)[C@@]1(O)CC[C@H]2[C@@H]3CCC4=CC(=O)C=C[C@]4(C)[C@H]3[C@@H](O)C[C@@]21C [prednisolone-acetate] (10 µM) | -0.148 | 108% (inactive)
17 | COc1ccc2c(Oc3ccc(NC(=O)c4c(C)n(CC(C)(C)O)n(-c5ccccc5)c4=O)nc3)ccnc2c1 (10 µM) | 0.316 | 98% (inactive)
18 | CN1CCCC(n2nc(Cc3ccc(Cl)cc3)c3ccccc3c2=O)CC1 (stereo not given) [azelastine] (10 µM) | 0.458 | 72% (inactive)
19 | CC(=O)NC1N=C(c2ccccc2)c2ccccc2NC1=O (stereo not given) (10 µM) | 0.189 | 105% (inactive)
20 | COc1cc(C2Oc3cc([C@H]4Oc5cc(O)cc(O)c5C(=O)[C@@H]4O)ccc3OC2CO)ccc1O (stereo not given in full) [silibinin] (10 µM) | 0.0273 | 104% (inactive)
21 | COC(=O)Nc1nc2cc(SC(C)C)ccc2[nH]1 [methiazole] (0.833333 µM) | -0.254 | 120% (inactive)
22 | N#Cc1c(Oc2ccc(F)c(NC(=O)Cc3cccc(C(F)(F)F)c3)c2)ccc2nc(NC(=O)C3CC3)sc12 (10 µM) | -0.304 | 108% (inactive)
23 | CC(C)(Sc1cc(C(C)(C)C)c(O)c(C(C)(C)C)c1)Sc1cc(C(C)(C)C)c(O)c(C(C)(C)C)c1 [probucol] (10 µM) | 0.0913 | 100% (inactive)
24 | CC[C@H](CC#N)OC(=O)N[C@@H](C)c1cccc(NC(=O)Nc2ccc(-c3cnco3)c(OC)c2)c1 (10 µM) | -0.000547 | 97% (inactive)
25 | C=C1CC[C@H](O)C/C1=C/C=C1\CCC[C@]2(C)[C@@H]([C@H](C)/C=C/[C@H](C)C(C)C)CC[C@@H]12 [ergocalciferol] (10 µM) | 0.0614 | 93.5% (inactive)
26 | O=C1[O][SbH]23[O]C(=O)C([O]2)C2[O][SbH]4([O]C(=O)C([O]4)C1[O]3)[O]C2=O [antimonyl] (10 µM) | 0.138 | 99.5% (inactive)
27 | CCCCCCCCCCCCCCCC(=O)OC[C@H](COP(=O)([O-])OCC[N+](C)(C)C)OC(=O)CCCCCCCCCCCCCCC [colfosceril-palmitate] (10 µM) | 0.152 | 103% (inactive)
28 | Nc1cccc2c(=O)[nH][nH]c(=O)c12 [monosodium-alpha-luminol] (10 µM) | 0.000532 | 104% (inactive)

Row | Compound | morphology score [1] | SARS-CoV-2 infection rate [2]
29 | Nc1nc(=O)c2nc(CNc3ccc(C(=O)N[C@@H](CCC(=O)O)C(=O)O)cc3)cnc2[nH]1 [folic-acid] (10 µM) | 0.207 | 102% (inactive)
30 | CCCCCn1cc(C(=O)NC23CC4CC(CC(C4)C2)C3)c(=O)c2cc(-c3ccccc3)ccc21 (10 µM) | 0.119 | 107% (inactive)
31 | CNC(=O)[C@@H](Cc1ccccc1)N(C)C(=O)[C@@H](Cc1ccc2ccccc2c1)N(C)C(=O)/C=C/CC(C)(C)N [tabimorelin] (10 µM) | -0.00047 | 112% (inactive)
32 | O=C(O)Cc1ccc(OCc2ccccc2)c(Cl)c1 [benzofenac] (10 µM) | -0.114 | 106% (inactive)
33 | COC(=O)[C@@H]1C[C@H](OC(C)=O)C(=O)[C@H]2[C@@]1(C)CC[C@H]1C(=O)O[C@H](c3ccoc3)C[C@]21C [salvinorin-A] (10 µM) | 0.127 | 100% (inactive)
34 | CCOc1ccn(-c2ccc(F)cc2)c(=O)c1C(=O)Nc1ccc(Oc2ccnc(N)c2Cl)c(F)c1 (10 µM) | 0.364 | 107% (inactive)
35 | N=C(N)Nc1ccc(C(=O)Oc2ccc3cc(C(=N)N)ccc3c2)cc1 [nafamostat] (10 µM) | 0.172 | 108% (inactive)
36 | Cc1c(CC(C)(C)C(=O)O)n(Cc2ccc(Cl)cc2)c2ccc(F)cc12 (10 µM) | -0.214 | 113% (inactive)
37 | N[C@@H](Cn1oc(=O)[nH]c1=O)C(=O)O [L-quisqualic-acid] (10 µM) | 0.0395 | 106% (inactive)
38 | O=C(N[C@H](CO)[C@H](O)c1ccc([N+](=O)[O-])cc1)C(Cl)Cl [chloramphenicol] (10 µM) | -0.278 | 117% (inactive)
39 | N=C(N)S/C=C\C(=O)O (10 µM) | 0.101 | 108% (inactive)
40 | CN1CCC(NC(=O)c2cc(-c3c(O)cc(O)cc3Oc3ccc([N+](=O)[O-])cc3)on2)CC1 (0.833333 µM) | 0.247 | 95.5% (inactive)
41 | C=C(C)[C@@H]1CC[C@]2(C(=O)O)CC[C@]3(C)[C@H](CC[C@@H]4[C@@]5(C)CC[C@H](O)C(C)(C)[C@@H]5CC[C@]43C)[C@@H]12 [betulinic-acid] (10 µM) | 0.0296 | 108% (inactive)
42 | Cc1cn([C@H]2O[C@@H](CO)[C@H](O)[C@H]2F)c(=O)[nH]c1=O [clevudine] (10 µM) | -0.0291 | 107% (inactive)
43 | NC(=O)NC(=O)Cc1ccccc1 [phenacemide] (10 µM) | 0.0778 | 114% (inactive)
44 | CC(C)CCC[C@@H](C)[C@H]1CC[C@H]2[C@@H]3CC=C4C[C@@H](O)CC[C@]4(C)[C@H]3CC[C@]12C [cholesterol] (10 µM) | 0.178 | 98% (inactive)
45 | CN1CCN(c2ccc3nc(-c4c(N)c5c(F)cccc5[nH]c4=O)[nH]c3c2)CC1 [dovitinib] (10 µM) | -0.00197 | 102% (inactive)
46 | O=C(NOCCO)c1ccc2cncn2c1Nc1ccc(I)cc1F (0.833333 µM) | -0.298 | 121% (inactive)
47 | O=S1(=O)c2cccc3cccc(c23)N1CCCN1CCN(c2ccc(F)cc2)CC1 [fananserin] (10 µM) | -0.0356 | 108% (inactive)
48 | Cn1c2cc([S+](C)[O-])sc2c2cnn(Cc3cccc(N)c3)c(=O)c21 (stereo not given) (10 µM) | 0.0427 | 107% (inactive)
49 | O=C(CO)[C@@H](O)[C@@H](O)[C@H](O)CO [tagatose] (10 µM) | -0.0178 | 108% (inactive)
50 | CC1(C)C(/C=C/C=C/C=C/C=C2\N(CCCCS(=O)(=O)O)c3ccc4ccccc4c3C2(C)C)=[N+](CCCCS(=O)(=O)[O-])c2ccc3ccccc3c21 [indocyanine-green] (10 µM) | 0.0305 | 109% (inactive)
51 | Cc1ccc(C)c([C@H](O)CNC(C)C)c1 [benzenemethanol,-2,5-dimethyl-[[(1-methylethyl)amino]methyl]] (10 µM) | 0.0583 | 106% (inactive)
52 | CC[C@@H](C)c1ccc(NC(=O)Cn2cnc3c2c(=O)n(C)c(=O)n3C)cc1 (racemic) (10 µM) | 0.119 | 92% (inactive)
53 | CCCCCCCCC(=O)N[C@H](CN1CCCC1)[C@H](O)c1ccc2c(c1)OCCO2 (10 µM) | 0.393 | 71.5% (inactive)
54 | O=C(O)CNC(=O)c1ccccc1 [hippuric-acid] (10 µM) | -0.0766 | 109% (inactive)
55 | CCOc1cc([C@@H](CS(C)(=O)=O)N2C(=O)c3cccc(NC(C)=O)c3C2=O)ccc1OC [apremilast] (10 µM) | 0.345 | 89% (inactive)
